Test results taken from PubChem BioAssay (Tox21).
Activity calls are given as the source filed them. Calls follow the shape of the full dose curve.

These molecules were tested against Gonadotropin-releasing hormone receptor (Homo sapiens) (UniProt P30968) (assay: Human gonadotropin-releasing hormone receptor (GnRHR) small molecule agonists, calcium flux assay in GnRHR-HEK293 cells (AID 1920063; also: nearly all actives have a fitted effect of over 35% in size)). Settings: calcium flux fluorescence, agonist mode; series mostly up to 57.6 µM; activity change: at the top concentration.
From the text: National Center for Advancing Translational Sciences [NCATS]
Division of Preclinical Innovation [DPI]
U.S. Environmental Protection Agency [EPA]
National Institutes of Environmental Health Sciences [NIEHS]
National Toxicology Program [NTP]
U.S. Food and Drug Administration [FDA]
Gonadotropin-releasing hormone receptor (GnRHR) is a G-protein-coupled receptor (GPCR) and acts (through phospholipase C) to increase intracellular inositol trisphosphate and then release intracellular calcium stores. Cell-based GnRHR-Hek293 calcium influx assay is using HEK293 cells that have been genetically engineered to express the human GnRHR, which activity can be measured by calcium signaling. A compound/drug can activate (agonist) GnRHR that can be monitored by levels of intracellular calcium.
GnRHR-HEK293 cells developed by Codex Corp contain human GnRHR reporter gene, which was stably integrated into HEK 293 cells. The compound activation can be detected by fluorescence intensity via calcium flux assay. This cell line has been used to screen the Tox21 10K compound library to identify GnRHR agonists.
GnRHR-Hek293 cells were dispensed at 1500cells/4uL/well in 1536-well black wall/clear bottom plates using a multidrop dispenser. After the assay plates were incubated at a 37 C/5% CO2 incubator for 18 hours, 4 uL of Calcium Dye Solution was added to each well. The plates were incubated at 37 C for 1 hour. For agonist mode, 23 nL of compounds dissolved in DMSO, positive controls or DMSO only was transferred to the assay plate by a pin tool station. The fluorescence intensity in the plates was measured using FDSS 7000EX kinetic plate reader with a filter set of Ex/Em=480/540 for 3 min at 1 sec intervals. Each test compound was measured at 15 concentrations and in triplicates.
% is scaled to controls: 0 for no effect and ±100 for the full control effect.

Sequence of Gonadotropin-releasing hormone receptor (Homo sapiens) (P30968 whole entry, looked up): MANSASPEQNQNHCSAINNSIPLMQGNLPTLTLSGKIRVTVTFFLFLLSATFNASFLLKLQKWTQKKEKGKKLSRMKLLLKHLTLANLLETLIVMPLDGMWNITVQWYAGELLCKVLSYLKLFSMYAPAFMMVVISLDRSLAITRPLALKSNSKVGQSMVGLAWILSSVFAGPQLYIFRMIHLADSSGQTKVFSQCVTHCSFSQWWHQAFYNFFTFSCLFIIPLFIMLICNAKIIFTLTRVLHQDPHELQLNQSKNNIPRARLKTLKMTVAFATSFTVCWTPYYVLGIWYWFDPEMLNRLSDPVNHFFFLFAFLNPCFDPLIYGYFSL

Row | Compound | Potency | activity change
1 | Oc1cccc2ccccc12 | inactive | –
2 | COC(=O)Nc1nc2ccc(Sc3ccccc3)cc2[nH]1 | – | -0.708% (inactive)
3 | CCCCCCCCOC(=O)CCCCCCCCC(=O)OCCCCCCCC | – | -1.09% (inactive)
4 | CC1=CCC(C(C)(C)O)CC1 (stereo not given) | inactive | –
5 | NC(=O)NNC(N)=O | – | -0.326% (inactive)
6 | C=CCn1cc[n+](C)c1 | – | 0.585% (inactive)
7 | Cc1cccc(C)c1NC(=O)CC12CCCN1CCC2 | – | -0.0004% [at 26.4 µM, hits give high values] (inactive)
8 | C=C1[C@H]2CC[C@@H]3[C@H]2C(C)(C)CCC[C@]13C | – | 0.283% (inactive)
9 | Nc1ccc2cc3ccccc3cc2c1 | – | 13.6% (inactive)
10 | N[C@H](C(=O)O)c1ccc(O)cc1 | – | -1.58% [at 11.8 µM, hits give high values] (inactive)
11 | CC(=O)[C@H]1CC[C@H]2[C@@H]3CCC4=CC(=O)CC[C@]4(C)[C@H]3CC[C@]12C | inactive | –
12 | CN1N=C(C(N)=O)CCC1=O | – | -1.24% [at 26.4 µM, hits give high values] (inactive)
13 | O=Cc1cccc([N+](=O)[O-])c1 | – | 2.07% (inactive)
14 | CC(C)c1ccccc1O | – | -0.12% (inactive)
15 | O=C(O)/C=C/C(=O)O | inactive | –
16 | COc1cc(Cl)ccc1Cl | – | -0.0021% (inactive)
17 | CCO[Si](C)(C)OCC | – | -0.0636% (inactive)
18 | CC(=O)CCC(C)C | – | 0.247% (inactive)
19 | CN1C(=O)CC(C)(c2ccccc2)C1=O (stereo not given) | – | -0.238% [at 26.4 µM, hits give high values] (inactive)
20 | CC(C=O)Cc1ccc(C(C)(C)C)cc1 (stereo not given) | inactive | –

Row | Compound | Potency | activity change
21 | CN(C)N=Nc1ccccc1 | – | 0.614% (inactive)
22 | O[C@@H]([C@H](O)[C@H](O)CBr)[C@H](O)CBr | – | 0.213% (inactive)
23 | Cc1ccc(NC(=O)N(C)C)cc1NC(=O)N(C)C | – | -1.2% (inactive)
24 | CC1CCC(C(C)C)C(O)C1 (stereo not given) | inactive | –
25 | c1ccc2c(c1)ccc1ncccc12 | inactive | –
26 | Oc1ccccc1O | inactive | –
27 | CC(=O)SC[C@@H](C)C(=O)N1CCC[C@H]1C(=O)N[C@@H](Cc1ccccc1)C(=O)O | – | 1.7% [at 26.4 µM, hits give high values] (inactive)
28 | Oc1ccc(C(c2ccc(O)cc2)C(Cl)(Cl)Cl)cc1 | inactive | –
29 | O=C(O)CN(CCN(CC(=O)O)CC(=O)O)CCN(CC(=O)O)CC(=O)O | – | -0.364% [at 11.8 µM, hits give high values] (inactive)
30 | C=CC(C)(O)CC/C=C(\C)CC (stereo not given) | – | -1.34% (inactive)
31 | Cc1ccc2c(ccc3ccccc32)c1 | – | -0.975% (inactive)
32 | CC(C)CNCC(C)C | – | 1.34% (inactive)
33 | CC(C)NC(=O)c1ccccc1N | – | 0.0036% (inactive)
34 | CNC1(C)C2CCC(C2)C1(C)C (stereo not given) | – | -0.823% [at 26.4 µM, hits give high values] (inactive)
35 | O=S(=O)(O)C(F)(F)F | – | -0.467% (inactive)
36 | N[C@@H](CSSC[C@H](N)C(=O)O)C(=O)O | – | 1.59% [at 0.217 µM, hits give high values] (inactive)
37 | NC(=O)NNc1ccccc1 | inactive | –
38 | COCCCC/C(=N\OCCN)c1ccc(C(F)(F)F)cc1 | – | 9.92% [at 26.4 µM, hits give high values] (inactive)
39 | CCC(C)S (stereo not given) | – | -0.606% [at 2.04 µM, hits give high values] (inactive)
40 | CC[C@H](C)[C@H](N)C(=O)O | – | -0.488% [at 26.4 µM, hits give high values] (inactive)
